12 compounds from PubChem BioAssay (NCATS) can be followed below.

Assay [1] relates to Zika virus NS2B-NS3 protease (unlinked complex). The assay is described as follows: Primary screen GU Rhodamine qHTS for Zika virus inhibitors: Unlinked NS2B-NS3 protease assay (AID 1347159). Note: nearly all actives have a fitted effect of over 60% in size. Particulars: Recombinant ZIKV NS2B-NS3 protease, Rhodamine110 substrate fluorescence; series mostly up to 107 µM. The method, boiled down:
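Unlinked NS2B/NS3, 25 nM; Rhod110 peptide, 1.5 microM; compounds, up to 114 microM. Reaction run 15 min at RT in 10 mM Tris-HCl pH 8.0, 0.01% Tween 20; kinetic fluorescence change fitted with a 4-parameter Hill model.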
A general note: Quantitative high-throughput screening tests each substance at several concentrations.

In assay [2] the test system is Zika virus NS2B-NS3 protease (linked construct). The assay is described as follows: Primary screen NINDS Rhodamine qHTS for Zika virus inhibitors (AID 1347160). Note: nearly all actives have a fitted effect of over 55% in size. To be noted: purified NS2B-NS3 protease, Rhodamine110 substrate fluorescence; series mostly up to 57.1 µM. The method, boiled down: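 Single-chain NS2B-NS3 protease, 25 nM, pH 8.0; compounds preincubated 15 min. Activity: Rhodamine110 release from 1.5 microM substrate over 15 min, room temperature, data fitted to 4-parameter Hill.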

Results filed as inconclusive are left out. Entries that show only a call come without a potency. Active and inactive are the calls of the source. Calls come from the whole dose curve; as a rule, active = well fitted inhibition curve with a large enough effect; inconclusive = small, poorly fitted or top-dose-only effect; inactive = no such curve, though single readings can be large or run the other way.

On to `COc1cc(O)cc(C)c1C(=O)OC1C(CO)OC(OC2C(O)C(O)C(O)C(O)C2O)C(O)C1O` (centres undefined), for which the Potency result in assay [1] and in assay [2] was “inactive” in each case.

For `CC1(CCOC2OC(CO)C(O)C(O)C2O)CCC23OC2(C1)C(O)CC1C(C)(C(=O)O)CCCC13C` (centres undefined), the Potency entry in assay [1] and in assay [2] was “inactive” in each case.

As to `COc1cc(-c2ncn(/C=C\C(=O)OC(C)C)n2)cc(C(F)(F)F)c1`, the Potency result in assay [1] and in assay [2] was “inactive” each time.

Take `Cc1cc(C(=O)N2Cc3cnn(C)c3Nc3ccccc32)ccc1CNC(=O)N1CCC[C@H]1C(=S)N1CCCN(C)CC1`: the Potency result in assay [1] and in assay [2] was “inactive” throughout.

Consider `COc1cc(OC)c(/C=C/S(=O)(=O)Cc2ccc(OC)c(NCC(=O)O)c2)c(OC)c1`, for which the Potency result in assay [1] and in assay [2] was “inactive” each time.

Regarding `NCc1c[nH]c(=S)n1[C@@H]1CCc2c(F)cc(F)cc2C1`, the Potency entry in assay [1] and in assay [2] was “inactive” each time.

In the case of `CS(=O)(=O)N1CCC(NC(=O)c2[nH]ncc2NC(=O)c2c(Cl)cccc2Cl)CC1`, the Potency result in assay [1] and in assay [2] was “inactive” in each case.

Turning to `C[C@@H]1CC[C@@]2(OC1)O[C@H]1C[C@H]3[C@@H]4CC=C5C[C@@H](O)CC[C@]5(C)[C@H]4CC[C@]3(C)[C@H]1[C@@H]2C`, the Potency entry in assay [1] and in assay [2] was “inactive” in each case.

As to `COc1c(Nc2ncc(Cl)c(N[C@H]3[C@@H](C(N)=O)[C@@H]4C=C[C@H]3C4)n2)ccc2c1CC[C@@H](N1CCOCC1)CC2`, the Potency result in assay [1] and in assay [2] was “inactive” in each case.

In the case of `CC1(C)CCC[C@]2(C)[C@H]3CC(=O)O[C@]3(C)CC[C@@H]12`, the Potency entry in assay [1] and in assay [2] was “inactive” throughout.

Regarding `N#C[C@@H]1CCCN1C(=O)CNC12CC3CC(CC(O)(C3)C1)C2`, the Potency result in assay [1] and in assay [2] was “inactive” throughout.

Take `O=C1NC2CCc3nc4ccccc4c(=O)n3C2=Nc2ccccc21` (centres undefined): the Potency result in assay [1] and in assay [2] was “inactive” throughout.
